An excerpt weighted towards active compounds, which were near 7.3% of everything screened.
Rab9 promoter act = Rab9 promoter activation | Huh7 Rab9 promoter-luciferase reporter, luminescence, 24 h | Potency, µM (series often up to 9.22 µM), for the others: at the top dose activation, negative = inhibition, actives largely listed as activators | actives 2.8% (n = 320,000); further: % of control where 0% means no effect; nearly all actives have a fitted effect of over 60% in size
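Measured in stably transfected Huh7 cells bearing a Rab9 promoter–luciferase construct: 24 h compound treatment at 37 °C, followed by luminescence detection.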
SMN2 splice up = SMN2 splice variant enhancement. HEK293 SMN2-luciferase splicing reporter, luminescence, 30-36 h. Potency, µM (doses to about 46.1 µM), for the others: at the top dose activity change, positive = activation, usual class: activators. actives 2.8% (n = 210,000). AID 1458; further: % of control where 0% means no effect; nearly all actives have a fitted effect of over 55% in size
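HEK293 cells carry an SMN2 minigene-luciferase reporter in which exon 7 inclusion puts luciferase in frame. Cells were seeded at 2000 cells/well, attached for 10-12 hours, then exposed to compounds for 30-36 hours at 37C before ONE-Glo luminescence.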
ELG1 genotox = induces genotoxicity in HEK293T cells with luciferase-tagged ELG1. HEK293T ELG1-luciferase reporter, luminescence, 16 h. Potency, µM (series often up to 46 µM), without a hit: at the top dose activity change, positive = activation, hits mostly activators. actives 1.3% (n = 330,000); further: % of control where 0% means no effect; nearly all actives have a fitted effect of over 60% in size
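16 hr compound incubation (37 °C, 5% CO2) of HEK293T cells carrying luciferase-tagged ELG1; luciferase then measured by ONE-Glo luminescence after 30 min at RT.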
uPA surface inh = cell surface uPA generation inhibition. cell surface uPA generation assay, qHTS. Potency, µM (highest dose often 38.3 µM), without a hit: top-dose activity change, negative = inhibition, usual class: inhibitors. actives 0.31% (n = 330,000); active means well fitted inhibition curve with a large enough effect; inconclusive means small, poorly fitted or top-dose-only effect; inactive means no such curve, though single readings can be large or run the other way; tested in mouse RAW 264.7 cells; further: on the % scale 0 is the no-effect control and ±100 the full control effect; nearly all actives have a fitted effect of over 55% in size
FLuc modulator = counter-screen for miR-21 project: firefly luciferase inhibitors or activators. P08659. purified FLuc, Km substrates, luminescence inhibition. Potency, µM (highest dose often 57.5 µM), without a hit: at the top dose activity change, negative = inhibition, actives largely listed as inhibitors. actives 6.9% (n = 360,000);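 further: plate controls were vehicle for no effect and reference inhibitor for full effect; nearly all actives have a fitted effect of over 55% in size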
Target sequence (P08659 whole entry, looked up): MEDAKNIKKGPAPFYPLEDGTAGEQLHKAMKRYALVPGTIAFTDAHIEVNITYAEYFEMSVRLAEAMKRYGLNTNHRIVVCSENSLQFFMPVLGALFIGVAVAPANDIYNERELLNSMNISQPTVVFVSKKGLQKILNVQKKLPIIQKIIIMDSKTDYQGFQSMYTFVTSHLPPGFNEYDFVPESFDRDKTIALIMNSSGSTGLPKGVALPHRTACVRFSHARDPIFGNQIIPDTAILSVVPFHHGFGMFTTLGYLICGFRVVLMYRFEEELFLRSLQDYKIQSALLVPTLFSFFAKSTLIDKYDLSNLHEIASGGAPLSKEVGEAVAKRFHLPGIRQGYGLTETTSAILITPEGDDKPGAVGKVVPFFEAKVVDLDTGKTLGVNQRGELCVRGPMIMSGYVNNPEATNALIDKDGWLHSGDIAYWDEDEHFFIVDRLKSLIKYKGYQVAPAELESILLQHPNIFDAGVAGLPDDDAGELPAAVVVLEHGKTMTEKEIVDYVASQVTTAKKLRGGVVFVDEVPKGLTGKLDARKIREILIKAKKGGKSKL
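Purified P. pyralis luciferase, 10 nM final, with Km-level 10 uM D-luciferin and 10 uM ATP in 50 mM Tris acetate pH 7.5, 10 mM Mg acetate, 0.01% Tween-20, 0.05% BSA; 6-point qHTS titration about 60 µM downward; luminescence read.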
NPC1 promoter act = activates the NPC1 promoter. Huh7 NPC1 promoter luciferase reporter, 24 h. Potency, µM (highest dose often 9.22 µM), for inactives: top-dose activation, usual class: activators. actives 2.4% (n = 320,000). AID 485313; further: % of control where 0% means no effect; nearly all actives have a fitted effect of over 60% in size
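Compounds in DMSO were transferred onto Huh7 NPC1-luciferase reporter cells pre-incubated 2 h; after 24 h at 37 °C, Amplite reagent was dispensed and luminescence recorded 10 min later.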
* marks the source's active call; other numbers are inactive results; ? = inconclusive; . = no result given; [ ] = another dose, or the depositor's remark. Unless noted, the call rests on the fitted dose curve; in most records, active means well fitted curve in the direction sought with a large enough effect; inconclusive means small, poorly fitted or top-dose-only effect, or another doubt; inactive means no such curve, though single readings can be large; an effect the other way counts as inactive or inconclusive. Potency means the concentration at half of the fitted maximal effect.

SMILES	Rab9 promoter act	SMN2 splice up	ELG1 genotox	uPA surface inh	FLuc modulator	NPC1 promoter act
CCOc1ccc(Br)cc1C1=NN(C(C)=O)C(c2ccc([N+](=O)[O-])s2)O1 (centres undefined)	0.3%	.	?	6.31µM*	5.9%	0.7%
COc1ccc2cc(CNc3ccccc3)c(=O)n(CC(=O)Nc3ccc(C)cc3C)c2c1	.	.	.	.	2.3%	.
Cc1nc2nc(NC(=O)c3ccco3)nn2c(C)c1Cl	3.16µM*	.	18.3µM*	-7.6%	?	3.55µM*
CCOc1ccc(OCc2cccc(C(=O)N3CCOCC3)c2)cc1	0.0891µM*	0.355µM*	0.13µM*	?	0.301µM*	0.0891µM*
COC(=O)Cc1c(C)nc2nc(-c3ccccc3)[nH]n2c1=O	2.5%	23.9%	7.3%	-1.9%	16.9µM*	7.8%
Clc1ccc(-c2ccc(CN3CCCCC3)o2)cc1	18.6%	.	4.6%	6.9%	?	1.1%
COc1cccc(-c2noc(C3CCCN(C(=O)c4cccc(F)c4)C3)n2)c1 (centres undefined)	5.0%	.	1.1%	4.5%	-15.4%	14.4%
CCOc1cc(/C=C(\C#N)C(=O)Nc2ccc(C)cc2)ccc1OCc1cc(=O)n2nc(CC)sc2n1	.	10.0%	.	.	-1.6%	.
Cc1sc2nc3c4ccccc4c(NCc4ccco4)nn3c(=O)c2c1C	2.82µM*	10µM*	7.08µM*	0.7%	7.57µM*	?
C=CCSc1nc2c(N)ncnc2n1[C@@H]1O[C@H](CO)[C@@H](O)[C@@H]1O	.	-8.3%[9.22 µM]	.	.	.	.
C/C(=N\NC(=O)c1c(Br)c(C)nn1C)c1cccc(NC(=O)c2ccccc2F)c1	-0.2%	8.8%	0.2%	7.3%	?	1.7%
Cc1ccccc1Nc1nn2c(=O)c3ccc(C(=O)NCC(C)c4ccccc4)cc3nc2s1 (centres undefined)	.	.	.	.	-2.3%	.
Cc1cnc(NC(=O)C(C)N2CCN(C)CC2)s1 (centres undefined)	-1.0%	20.2%	0.6%	4.3%	4.9%	-3.4%
CCC(=O)N1CCN(c2nc(-c3ccccc3)c3c(c2C#N)CCCC3)CC1	-4.2%	-23.1%	-12.3%	-6.3%	1.3%	-4.0%
CCOc1ccc(-c2nc(C#N)c(NCc3ccc4c(c3)OCO4)o2)cc1	15.8%	?	4.3%	?	-14.9%	10.7%
COC(=O)Nc1sc2c(c1C(N)=O)CCC(C)C2 (centres undefined)	-8.3%	.	-0.4%	0.1%	?	-3.8%
CCCCOC(=O)Nc1ccc(C(=O)OCCC)cc1	5.9%	-11.1%	?	-1.0%	19µM*	23.2%
COc1ccc(-c2cc(=O)c3cc(O)ccc3o2)cc1	1.58µM*	.	5.8µM*	?	1.69µM*	1.41µM*
Cc1cc(Nc2ccc(Br)cc2)nc(-c2ccccc2O)n1	10.4%	.	2.9%	25.8%	?	-3.6%
Cc1ccc(Nc2cc(C)nc(-c3ccccc3O)n2)cc1	18.1%	-14.4%	?	2.9%	23.9µM*	14.3%
COc1ccccc1NC(=O)c1c(C)cc(C)nc1SCC(=O)c1ccc(Cl)cc1	.	.	.	.	-7.9%	.
O=C(Nc1ccccc1F)c1ccc(OCc2ccccc2)cc1	?	22.4µM*	?	5.2%	?	?
O=C(/C=C/c1ccccc1Cl)c1ccc(O)cc1	1.2%[1.84 µM]	.	13.5%	-14.5%	9.53µM*	-4.0%
COc1ccc2c(c1)C(=O)CC(c1ccc(OC)c(OC)c1)O2 (centres undefined)	-0.3%	.	-3.1%	?	4.0%	-4.3%
COc1ccc(Cn2nnc(C(=O)Nc3ccc4c(c3)OCCO4)c2N)cc1Br	12.7%	.	9.6%	?	21.3µM*	-2.3%

Assay outcomes: PubChem, National Center for Advancing Translational Sciences (NCATS)
